From PubChem BioAssay (NCATS) come the findings set out here.

Structures are written as SMILES. Results filed as inconclusive are left out. Where a call stands in place of a potency, no number is given. Active and inactive are the calls of the source. Calls follow the shape of the dose curve; as a rule, active = well fitted inhibition curve with a large enough effect; inconclusive = small, poorly fitted or top-dose-only effect; inactive = flat fitted curve, though single readings scatter.

This experiment deals with CRL-7250. Description: qHTS assay to identify novel small-molecules to repurpose for Merkel cell carcinoma treatment (AID 1296009). Also: nearly all actives have a fitted effect of over 60% in size. As to conditions: MCC and control cell lines, CellTiter-Glo viability, 72 h; series mostly up to 92 µM. Put shortly:
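After compound transfer in DMSO, plates were kept 72 hr at 37 degree celsius. Luminescent ATP signal from CellTiter-Glo served as viability measure, normalized against DMSO and no-cell controls.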
A general note: Quantitative high-throughput screening tests each substance at several concentrations.
With `COc1cccc2c1CCC[C@H]2CN(C)CCc1ccc2ccoc2c1`, the Potency result was “inactive”.
Turning to `C[C@@H]1CC[C@]2(C(=O)O[C@@H]3O[C@H](CO[C@@H]4O[C@H](CO)[C@@H](O)[C@H](O)[C@H]4O)[C@@H](O)[C@H](O)[C@H]3O)CC[C@]3(C)C(=CCC4[C@@]5(C)CC[C@H](O)[C@](C)(C(=O)O)C5CC[C@]43C)[C@@H]2[C@]1(C)O` (stereo partly specified), the outcome is “inactive [at 9.27 µM]”.
Take `CCOC(=O)c1cc(C#N)c(N2CCC(C(=O)NS(=O)(=O)Cc3ccccc3)CC2)nc1C`: the Potency result is “inactive”.
The same measure, in the same setting: in the case of `COc1cc(O)cc(C)c1C(=O)OC1C(CO)OC(n2ccc(=O)[nH]c2=O)C1OC(C)=O` (stereo unspecified) it was “inactive”.
Still for that read-out and setting: then `CC(C)C1(O[C@@H]2O[C@H](CO)[C@@H](O)[C@H](O)[C@H]2O)CC=C(CO)CC1` (stereo partly specified), with “inactive”; and `N#CC(c1ccnc(OCc2ccc(CN3CCOCC3)cc2)n1)c1nc2ccccc2s1` (stereo unspecified), with “inactive”.
`CC(=O)/C=C/C1(O)C(C)CC(O[C@@H]2O[C@H](CO)[C@@H](O)[C@H](O)[C@H]2O)CC1(C)C` (stereo partly specified): the Potency entry is “inactive”.
Still for that read-out and setting: in the case of `CC(c1ncncc1F)C(O)(Cn1cncn1)c1ccc(F)cc1F` (stereo unspecified) it was “inactive”; in that of `COC1=CC(=O)O[C@@H](/C=C/c2ccccc2)[C@@H]1O`, “inactive”.
`CC(=O)OCC1OC(O[C@H]2CC[C@@]3(C)C(CC[C@]4(C)C3CC=C3[C@@H]5CC(C)(C)CC[C@]5(C(=O)O)CC[C@]34C)[C@]2(C)CO)C(O)C(O)C1OC1OC(C)C(O)C(OC2OCC(O)C(O)C2O)C1O` (stereo partly specified): the outcome is “inactive [at 9.27 µM]”.
On to `On1ncc(C2CCNCC2)c1-c1cccc(-c2ccccc2)c1`, for which the Potency result is “inactive”.
